# In paper PMC11062922 (Nature Chemical Biology, 2023):
# Like-named read-outs stand apart in the source and are kept apart here.
# Tests used:
# PRKD3 = details: read-out: apparent Kd, n = 1
# Q6ZSR9 = Q6ZSR9 (human, UniProt Q6ZSR9); details: read-out: apparent Kd, n = 1
# Q6ZSR9, sequence (Q6ZSR9 whole entry, looked up): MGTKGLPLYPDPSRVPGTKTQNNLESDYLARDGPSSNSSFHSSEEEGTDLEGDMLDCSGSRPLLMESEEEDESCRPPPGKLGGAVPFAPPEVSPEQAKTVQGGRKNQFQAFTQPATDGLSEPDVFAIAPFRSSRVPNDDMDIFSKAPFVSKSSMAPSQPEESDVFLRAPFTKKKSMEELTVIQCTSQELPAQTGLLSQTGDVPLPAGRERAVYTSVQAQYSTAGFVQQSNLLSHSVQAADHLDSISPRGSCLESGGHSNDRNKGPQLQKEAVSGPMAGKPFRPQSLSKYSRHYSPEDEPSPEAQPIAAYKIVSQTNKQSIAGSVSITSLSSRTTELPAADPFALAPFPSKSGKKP
substance,measurement,setting,value
Lestaurtinib,potency estimated from few doses,"PRKD3; compound concentrations:100 nM and 1000 nM (sheet 'Lestaurtinib' of Supplementary Table 1),run:Lestaurtinib_02766_R2,Plate:MR027",74.6 nM
same,potency estimated from few doses,"PRKD3; compound concentrations:100 nM and 1000 nM (sheet 'Lestaurtinib' of Supplementary Table 1),run:Lestaurtinib_02768_R3,Plate:MR028",59.1 nM
same,potency estimated from few doses,"PRKD3; compound concentrations:100 nM and 1000 nM (sheet 'Lestaurtinib' of Supplementary Table 1),run:Lestaurtinib_02795_R2,Plate:MR022",79.8 nM
same,potency estimated from few doses,"PRKD3; compound concentrations:100 nM and 1000 nM (sheet 'Lestaurtinib' of Supplementary Table 1),run:Lestaurtinib_02802_R1,Plate:MR029",83.1 nM
same,potency estimated from few doses,"PRKD3; compound concentrations:100 nM and 1000 nM (sheet 'Lestaurtinib' of Supplementary Table 1),run:Lestaurtinib_02802_R3,Plate:MR029",82.7 nM
same,potency estimated from few doses,"PRKD3; compound concentrations:100 nM and 1000 nM (sheet 'Lestaurtinib' of Supplementary Table 1),run:Lestaurtinib_02896_R1,Plate:MR030",61.8 nM
same,potency estimated from few doses,"PRKD3; compound concentrations:100 nM and 1000 nM (sheet 'Lestaurtinib' of Supplementary Table 1),run:Lestaurtinib_02896_R2,Plate:MR030",80.6 nM
same,potency estimated from few doses,"PRKD3; compound concentrations:100 nM and 1000 nM (sheet 'Lestaurtinib' of Supplementary Table 1),run:Lestaurtinib_02896_R3,Plate:MR030",92.2 nM
same,potency estimated from few doses,"PRKD3; compound concentrations:100 nM and 1000 nM (sheet 'Lestaurtinib' of Supplementary Table 1),run:Lestaurtinib_03172_R3,Plate:MR031",90.1 nM
same,potency estimated from few doses,"PRKD3; compound concentrations:100 nM and 1000 nM (sheet 'Lestaurtinib' of Supplementary Table 1),run:Lestaurtinib_03252_R1,Plate:MR032",43.4 nM
same,potency estimated from few doses,"PRKD3; compound concentrations:100 nM and 1000 nM (sheet 'Lestaurtinib' of Supplementary Table 1),run:Lestaurtinib_03252_R2,Plate:MR032",30.6 nM
same,potency estimated from few doses,"PRKD3; compound concentrations:100 nM and 1000 nM (sheet 'Lestaurtinib' of Supplementary Table 1),run:Lestaurtinib_03260_R2,Plate:MR033",96.7 nM
same,potency estimated from few doses,"PRKD3; compound concentrations:100 nM and 1000 nM (sheet 'Lestaurtinib' of Supplementary Table 1),run:Lestaurtinib_03260_R3,Plate:MR033",91.2 nM
same,potency estimated from few doses,"Q6ZSR9; compound concentrations:100 nM and 1000 nM (sheet 'Lestaurtinib' of Supplementary Table 1),run:Lestaurtinib_02339_R1,Plate:MR001",78.9 nM
same,potency estimated from few doses,"Q6ZSR9; compound concentrations:100 nM and 1000 nM (sheet 'Lestaurtinib' of Supplementary Table 1),run:Lestaurtinib_02339_R3,Plate:MR001",48.8 nM
same,potency estimated from few doses,"Q6ZSR9; compound concentrations:100 nM and 1000 nM (sheet 'Lestaurtinib' of Supplementary Table 1),run:Lestaurtinib_02364_R1,Plate:MR002",68.5 nM
same,potency estimated from few doses,"Q6ZSR9; compound concentrations:100 nM and 1000 nM (sheet 'Lestaurtinib' of Supplementary Table 1),run:Lestaurtinib_02364_R2,Plate:MR002",68.1 nM
same,potency estimated from few doses,"Q6ZSR9; compound concentrations:100 nM and 1000 nM (sheet 'Lestaurtinib' of Supplementary Table 1),run:Lestaurtinib_02364_R3,Plate:MR002",78.6 nM
same,potency estimated from few doses,"Q6ZSR9; compound concentrations:100 nM and 1000 nM (sheet 'Lestaurtinib' of Supplementary Table 1),run:Lestaurtinib_02367_R1,Plate:MR003",62.7 nM
same,potency estimated from few doses,"Q6ZSR9; compound concentrations:100 nM and 1000 nM (sheet 'Lestaurtinib' of Supplementary Table 1),run:Lestaurtinib_02367_R2,Plate:MR003",66.7 nM
same,potency estimated from few doses,"Q6ZSR9; compound concentrations:100 nM and 1000 nM (sheet 'Lestaurtinib' of Supplementary Table 1),run:Lestaurtinib_02367_R3,Plate:MR003",78.8 nM
same,potency estimated from few doses,"Q6ZSR9; compound concentrations:100 nM and 1000 nM (sheet 'Lestaurtinib' of Supplementary Table 1),run:Lestaurtinib_02381_R1,Plate:MR004",69.4 nM
same,potency estimated from few doses,"Q6ZSR9; compound concentrations:100 nM and 1000 nM (sheet 'Lestaurtinib' of Supplementary Table 1),run:Lestaurtinib_02381_R2,Plate:MR004",64.6 nM
same,potency estimated from few doses,"Q6ZSR9; compound concentrations:100 nM and 1000 nM (sheet 'Lestaurtinib' of Supplementary Table 1),run:Lestaurtinib_02407_R1,Plate:MR005",62.3 nM
same,potency estimated from few doses,"Q6ZSR9; compound concentrations:100 nM and 1000 nM (sheet 'Lestaurtinib' of Supplementary Table 1),run:Lestaurtinib_02407_R2,Plate:MR005",71.9 nM
same,potency estimated from few doses,"Q6ZSR9; compound concentrations:100 nM and 1000 nM (sheet 'Lestaurtinib' of Supplementary Table 1),run:Lestaurtinib_02407_R3,Plate:MR005",68.5 nM
same,potency estimated from few doses,"Q6ZSR9; compound concentrations:100 nM and 1000 nM (sheet 'Lestaurtinib' of Supplementary Table 1),run:Lestaurtinib_02422_R1,Plate:MR006",72.4 nM
same,potency estimated from few doses,"Q6ZSR9; compound concentrations:100 nM and 1000 nM (sheet 'Lestaurtinib' of Supplementary Table 1),run:Lestaurtinib_02422_R2,Plate:MR006",20.6 nM
same,potency estimated from few doses,"Q6ZSR9; compound concentrations:100 nM and 1000 nM (sheet 'Lestaurtinib' of Supplementary Table 1),run:Lestaurtinib_02437_R2,Plate:MR007",55.6 nM
same,potency estimated from few doses,"Q6ZSR9; compound concentrations:100 nM and 1000 nM (sheet 'Lestaurtinib' of Supplementary Table 1),run:Lestaurtinib_02437_R3,Plate:MR007",9.66 nM
same,potency estimated from few doses,"Q6ZSR9; compound concentrations:100 nM and 1000 nM (sheet 'Lestaurtinib' of Supplementary Table 1),run:Lestaurtinib_02438_R3,Plate:MR008",74.8 nM
same,potency estimated from few doses,"Q6ZSR9; compound concentrations:100 nM and 1000 nM (sheet 'Lestaurtinib' of Supplementary Table 1),run:Lestaurtinib_02443_R1,Plate:MR009",51.6 nM
same,potency estimated from few doses,"Q6ZSR9; compound concentrations:100 nM and 1000 nM (sheet 'Lestaurtinib' of Supplementary Table 1),run:Lestaurtinib_02443_R2,Plate:MR009",62.7 nM
same,potency estimated from few doses,"Q6ZSR9; compound concentrations:100 nM and 1000 nM (sheet 'Lestaurtinib' of Supplementary Table 1),run:Lestaurtinib_02443_R3,Plate:MR009",77.8 nM
same,potency estimated from few doses,"Q6ZSR9; compound concentrations:100 nM and 1000 nM (sheet 'Lestaurtinib' of Supplementary Table 1),run:Lestaurtinib_02473_R1,Plate:MR010",78.4 nM
same,potency estimated from few doses,"Q6ZSR9; compound concentrations:100 nM and 1000 nM (sheet 'Lestaurtinib' of Supplementary Table 1),run:Lestaurtinib_02473_R2,Plate:MR010",61 nM
same,potency estimated from few doses,"Q6ZSR9; compound concentrations:100 nM and 1000 nM (sheet 'Lestaurtinib' of Supplementary Table 1),run:Lestaurtinib_02473_R3,Plate:MR010",35.7 nM
same,potency estimated from few doses,"Q6ZSR9; compound concentrations:100 nM and 1000 nM (sheet 'Lestaurtinib' of Supplementary Table 1),run:Lestaurtinib_02482_R2,Plate:MR011",76.6 nM
same,potency estimated from few doses,"Q6ZSR9; compound concentrations:100 nM and 1000 nM (sheet 'Lestaurtinib' of Supplementary Table 1),run:Lestaurtinib_02482_R3,Plate:MR011",65.6 nM
same,potency estimated from few doses,"Q6ZSR9; compound concentrations:100 nM and 1000 nM (sheet 'Lestaurtinib' of Supplementary Table 1),run:Lestaurtinib_02487_R1,Plate:MR012",71.7 nM
same,potency estimated from few doses,"Q6ZSR9; compound concentrations:100 nM and 1000 nM (sheet 'Lestaurtinib' of Supplementary Table 1),run:Lestaurtinib_02487_R2,Plate:MR012",66.6 nM
same,potency estimated from few doses,"Q6ZSR9; compound concentrations:100 nM and 1000 nM (sheet 'Lestaurtinib' of Supplementary Table 1),run:Lestaurtinib_02487_R3,Plate:MR012",81.2 nM
